# Source: PubChem
# Most compounds without a hit are left out; they make up all but 2.4% or so of the library.
# D2 ag-1 – Beta-Arrestin HTS for Positive Allosteric Modulators of the Human D2 Dopamine Receptor: Agonists | D(2) dopamine receptor (Homo sapiens), P14416 | DiscoveRx PathHunter D2 beta-arrestin, luminescence, 90 min; 100% = 57 uM dopamine signal | activation, % (concentration not given with the values) | 0.084% of 360,000 active | AID 624465, 2012; in the data active = activation above about 40%; inconclusive = between about 15% and that limit
#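 Agonist mode: compounds alone added to overnight-plated D2 PathHunter cells for 90 min at 37 C, with 57 uM final dopamine (EC100) defining full response. Beta-arrestin recruitment detected by chemiluminescent reagent, read after 1 h at ambient temperature.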
# D2 PAM-1 – HTS Assay for Positive Allosteric Modulators of the Human D2 Dopamine Receptor: Primary Screen for Potentiators | D(2) dopamine receptor (Homo sapiens), P14416 | AID 485347, 2010 | potentiation, % at 10 µM | HEK293 T-REx D2, calcium flux, EC20 dopamine potentiation | 0.34% of 340,000 active;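 active = potentiation over 3 SD above the plate norm, cut at about 30% in these data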
#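 Using a no-wash calcium dye in inducible, force-coupled HEK293 Trex cells expressing D2, we tracked fluorescence each second for 180 s after compound, then for 180 s after EC20 dopamine to detect augmented signalling.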
# D2 PAM-2 – Beta-Arrestin HTS for Positive Allosteric Modulators of the Human D2 Dopamine Receptor: Potentiators; D(2) dopamine receptor (Homo sapiens), P14416; DiscoveRx D2 beta-arrestin cells, luminescence, 90 min; 100% = 57 uM dopamine signal; potentiation, % (no concentration beside the values); 0.23% of 360,000 active; AID 624464, 2012; in the data active = potentiation above about 50%; inconclusive = mostly about 30% to 49%
#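 PathHunter D2 cells, attached overnight at 37 deg C, received compound in DMSO plus dopamine at EC20 (50 nM final) for 90 min at 37 deg C. Beta-arrestin recruitment was read as luminescence after 1 h with detection reagent at ambient temperature.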
# D2 antagonist – HTS Assay for Allosteric Antagonists of the Human D2 Dopamine Receptor: Primary Screen for Antagonists; D(2) dopamine receptor (Homo sapiens), P14416; HEK293 TREx D2 cells, calcium flux, dopamine EC80; inhibition, % at 10 µM; 2% of 340,000 active; AID 485344, 2010; in the data active = inhibition above about 30%; inactive = below that, where a call was filed
#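 HEK293 T-REx D2 cells, tet-induced, calcium dye no-wash. Cpd pintool add, 180 s kinetic, then EC80 DA, 180 s kinetic. Ca flux read.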
# D2 ag-2 – HTS Assay for Allosteric Agonists of the Human D2 Dopamine Receptor: Primary Screen for Agonists; D(2) dopamine receptor (Homo sapiens), P14416; HEK293 T-REx D2 cells, calcium flux agonist mode; activation, % at 2 µM; 0.53% of 340,000 active; AID 485358, 2010;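 active = activation over 3 SD above normal in the single-dose calcium agonist read, cut at about 30% in these data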
#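 In this primary screen, compounds producing a positive calcium signal within 180 s of addition to tetracycline-induced, force-coupled HEK293 Trex D2 cells are flagged; cells are dye-loaded with a no-wash calcium kit beforehand.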
# D3 arrestin ag – qHTS of D3 Dopamine Receptor Agonist: D3 Dopamine Receptor B-arrestin Agonist Confirmatory Assay; shares compounds with D2 ag-2; DiscoveRx D3 beta-arrestin cells, luminescence, 90 min; Potency, µM (top dose mostly 76.9 µM), hits mostly activators; 4% of 2,300 active; AID 720506, 2013; also: nearly all actives have a fitted effect of over 70% in size
# Target sequence (P35462 whole entry, looked up): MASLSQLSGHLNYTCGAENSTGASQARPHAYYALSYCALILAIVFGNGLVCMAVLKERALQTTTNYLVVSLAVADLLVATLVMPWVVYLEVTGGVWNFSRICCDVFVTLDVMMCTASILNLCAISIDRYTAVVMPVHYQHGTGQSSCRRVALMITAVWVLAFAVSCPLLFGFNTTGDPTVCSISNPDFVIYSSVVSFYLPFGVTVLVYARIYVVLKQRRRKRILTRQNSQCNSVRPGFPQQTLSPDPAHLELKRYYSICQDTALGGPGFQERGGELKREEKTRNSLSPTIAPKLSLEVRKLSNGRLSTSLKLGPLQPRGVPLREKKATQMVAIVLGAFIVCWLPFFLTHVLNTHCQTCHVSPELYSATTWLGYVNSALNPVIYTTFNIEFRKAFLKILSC
# D2 ag-3 – qHTS of D3 Dopamine Receptor Agonist: D2 Dopamine Receptor B-arrestin Agonist Counterscreen. shares compounds with D2 ag-2. 5.9% of 2,300 active. AID 720507, 2013. Potency, µM (top dose mostly 76.9 µM), hits mostly activators. DiscoveRx PathHunter D2 beta-arrestin, luminescence, 90 min; response scale: percent relative to full dopamine signal; also: nearly all actives have a fitted effect of over 70% in size
# A number is an active result; i = inactive; ? = inconclusive; nt = not tested or not shown. Unless noted, calls follow the shape of the dose curve; as a rule, active = well fitted activation curve with a large enough effect; inconclusive = small, poorly fitted or top-dose-only effect; inactive = flat fitted curve, though single readings scatter.
SMILES,D2 ag-1,D2 PAM-1,D2 PAM-2,D2 antagonist,D2 ag-2,D3 arrestin ag,D2 ag-3
COc1ccccc1C(=O)NC(=O)Cn1nc(C)c([N+](=O)[O-])c1C,i,i,i,nt,nt,nt,nt
COc1cc(CN2CCN(CCc3ccccc3)C(CCO)C2)cc(OC)c1 (centres undefined),i,i,i,i,i,nt,nt
Cc1ccc(NC(=O)Cn2c(=O)n(CC3CCCO3)c(=O)c3ccccc32)cc1 (centres undefined),nt,i,nt,nt,nt,nt,nt
COc1ccc(/C=N/NC(=O)CNC(=O)/C=C/c2ccccc2OC)cc1,i,i,i,i,i,nt,nt
COc1cc(-c2nnc(NC(=O)CCS(=O)(=O)c3ccccc3)o2)cc(OC)c1OC,i,i,i,41,i,i,i
COc1ccc2c(c1)C(C)CC(C)(C)N2C(=O)CSc1nc2ccccc2s1 (centres undefined),i,i,i,i,i,nt,nt
CCOC(=O)c1ccc(N2C(=O)Cc3ccccc3C2=O)cc1,i,i,i,i,i,nt,nt
O=C(Nc1ccnn1C1CCN(C/C=C/c2ccccc2)CC1)C1CCCC1,i,i,i,i,58.2,i,i
CC(CCc1ccccc1)NC(=O)Cn1c(=O)nc(-c2ccccc2)c2cc(Cl)ccc21 (centres undefined),nt,i,nt,nt,i,nt,nt
Cc1cccc(C2CN(C)CCc3c2cc(O)c(O)c3Cl)c1 (centres undefined),i,i,i,79,52,?,i
Cc1ccc(Cn2c(=O)c3ccccc3n3c(CCC(=O)NCCN4CCOCC4)nnc23)cc1,i,i,i,i,63,i,i
COc1ccc(N2CCN(C(=O)c3nc(-c4ccc(Cl)cc4)n4c3CCCCC4)CC2)cc1,nt,i,nt,nt,i,nt,nt
COc1ccccc1C(=O)NC(CCSC)C(=O)OCC(=O)N1CCCC1=O (centres undefined),i,i,i,i,i,i,i
CSc1nc(Cl)cc(=O)[nH]1,i,i,i,i,i,nt,nt
S=C(NCCCc1ccccc1)NC1CCCCC1,i,i,i,i,37,i,i
CCC(C)NC(=O)C1CCN(C(=O)c2ccc(-n3ccc4ccccc43)s2)CC1 (centres undefined),nt,i,nt,nt,i,nt,nt
Cc1cc(C)cc(N=c2c([N+](=O)[O-])nn(-c3ccc4c(c3)OCCO4)n2O)c1,i,i,i,i,i,nt,nt
CCSc1ncc(Cl)c(C(=O)Nc2sc(C(C)=O)c(C)c2C(=O)OC)n1,nt,i,nt,nt,i,nt,nt
CC1CCN(Cc2c(C(=O)N/N=C/c3cc(Br)ccc3O)nnn2-c2nonc2N)CC1,i,i,i,i,i,nt,nt
Cc1cc(Cl)ccc1OCCSc1nnc(-c2cccs2)o1,nt,i,nt,nt,i,nt,nt
COc1ccc(C(C)=O)cc1COC(=O)CSC(C)C(=O)Nc1cc(C)on1 (centres undefined),i,i,i,i,i,nt,nt
COc1ccccc1N1CCN(C2CCC(C)CC2)CC1 (centres undefined),i,i,i,i,i,nt,nt
CCc1nc2c(OCc3cccc(Cl)c3)cccn2c1N(C)C(=O)CC(C)C,i,nt,i,nt,nt,nt,nt
CCOC(=O)N1CCC(NC(=O)c2ccc(CS(=O)c3cccc(Cl)c3)o2)CC1 (centres undefined),i,i,i,54,44,i,i
O=C1C[C@@H]2c3c(cccc3CN1Cc1ccc(F)cc1)C[C@@H](O)[C@H]2O,i,i,i,i,i,i,i
SMILES,D2 ag-1,D2 PAM-1,D2 PAM-2,D2 antagonist,D2 ag-2,D3 arrestin ag,D2 ag-3
CC1CC(C)CN(C(=O)C(NS(=O)(=O)c2ccc(Br)s2)c2ccccc2)C1 (centres undefined),i,i,i,i,i,nt,nt
CN(C)c1ccc(CN(CC2CCCO2)C(=O)COc2ccccc2Cl)cc1 (centres undefined),nt,i,nt,nt,nt,nt,nt
COc1ccc(NS(=O)(=O)c2cccc(C(=O)NNC(=O)c3ccc(C)o3)c2)cc1,i,i,i,i,i,i,i
O=C(Nc1ccc(NC(=O)c2ccc([N+](=O)[O-])cc2[N+](=O)[O-])cc1)c1ccco1,i,i,?,i,47,?,i
CC(OC(=O)C1CCCC1)C(=O)Nc1ncc(Cl)cc1Cl (centres undefined),i,i,i,i,i,i,i
COc1ccc(CNC(=O)c2cnn(-c3ccc(C)cc3)c2-n2cccc2)cc1OC,nt,i,nt,nt,i,nt,nt
COc1cc(NC(=O)CCN2CCN(c3ccccc3F)CC2)cc(OC)c1,i,i,i,40,31,?,i
Cc1ccccc1NC(=O)COc1coc(CN2CCN(c3ccccc3)CC2)cc1=O,?,i,i,i,54.6,i,i
CC(OC(=O)c1ccc(-n2cnnn2)cc1)C(=O)Nc1ccccc1[N+](=O)[O-] (centres undefined),i,i,i,i,i,i,i
O=C(Cn1ccc([N+](=O)[O-])n1)N1CCc2ccccc21,i,i,i,i,i,nt,nt
Cc1ccc(Cl)cc1NC(=O)CN1C(=O)NC(C)(C2CC2)C1=O (centres undefined),i,nt,i,nt,nt,nt,nt
Cc1cc2nc(-c3cccc(NC(=O)CSc4ccc(Cl)cc4)c3)oc2cc1C,nt,i,nt,nt,i,nt,nt
CCC(=O)N1CCc2cc(S(=O)(=O)NCCC(=O)Nc3cccc(SC)c3)ccc21,nt,i,nt,nt,i,nt,nt
O=C(NNC(=O)c1ccncc1)Nc1cccc(C(F)(F)F)c1,i,i,i,i,i,nt,nt
COc1ccc2sc(-c3ccccc3OC)c(-c3ccc(OC)c(F)c3)c2c1,i,i,i,i,47.7,i,i
O=C(CCN1CCN(c2ccccc2F)CC1)Nc1cccc(F)c1,i,i,i,80,81,?,?
N#Cc1ccc(S(=O)(=O)N2CCC(C(=O)N3CCN(Cc4ccc5c(c4)OCO5)CC3)CC2)cc1,?,i,i,42.6,34.6,i,?
O=C(O)c1cccc(-n2c(/C=C/c3ccc([N+](=O)[O-])cc3)nc3ccccc3c2=O)c1,i,i,i,i,i,i,i
